# Data as given in ChEMBL document CHEMBL3988442, “University of Dundee, Small-Polar-MMV Screening Library” (2021).
# Target: Shiga toxin 2 (Escherichia coli O157:H7) (UniProt P09385+P09386)
# Assay: E. coli 0.157:H7 Shiga Toxin SOP - stx2 screening assay
# Assay type: functional
# Set-up: scale not given: direction of the effect not stated beside the values
# Settings: 30 µM
row,SMILES,Percent Effect [%]
1,CCn1cnnc1C1CCN(C(=O)COc2ccccc2)CC1,-10
2,CC(C)NS(=O)(=O)c1cc(C(=O)O)cc(-c2ccccc2CN(C)C)c1,-13.2
3,COc1cc(CNCc2ccc(C(C)O)cc2)cc2c1OCO2 (stereo not given),-48
4,Cc1cc(C)c(OCC(=O)NS(=O)(=O)c2c(C)noc2C)c(C)c1,21.6
5,Cc1ncc(-c2ccnc(N3CCCCC3)n2)c(=O)[nH]1,-19.6
6,O=C(CSCC1CC1)N1CCCC(c2nccn2Cc2ccncc2)C1 (stereo not given),6.34
7,CN(Cc1ccccc1)C(=O)c1nc(S(C)(=O)=O)n2ccccc12,20.9
8,Cc1nc(COC[C@@H]2CCC[C@@]23CNCCO3)cs1,-7.74
9,Cc1ccc(CNCc2nnc3n2CC(C(F)(F)F)CC3)cc1 (stereo not given),-16
10,CCc1nc(C(=O)N2CCCC2)nn1-c1ccccc1Cl,6.73
11,O=C(Cc1cccc(Cl)c1)N[C@@H]1CCNC[C@H]1O,49.4
12,CCN(Cc1ccc2c(c1)OCO2)C(=O)CCc1c(C)nc(C)[nH]c1=O,29.9
13,Cn1cccc1C(=O)N1CCCC2(CCCN2Cc2cccnc2)C1 (stereo not given),19.4
14,Cc1cnn(C2CCCN(C(=O)CCCOc3cccc(F)c3)C2)c1 (stereo not given),11.8
15,CCCc1nc(C(C)(C)NC(=O)C2CC(=O)N(CC3CC3)C2)no1 (stereo not given),20
16,Cc1ccc(C(=O)N2CCCS2(=O)=O)cc1Cl,-5.68
17,COCCn1ccc(=O)c(OCC(=O)Nc2cccc(C(C)=O)c2)c1C,-43.8
18,O=C(NC1(c2cccc(F)c2)CCOCC1)c1cc[nH]n1,-26.7
19,Cn1cnnc1C1CCCN(C(=O)c2ccccc2Cl)C1 (stereo not given),22.4
20,C1CCCN(c2nc(C3CC3)ns2)CC1,-28.7

row,SMILES,Percent Effect [%]
1,CCc1c(C)nc2n(c1=O)CC(C(=O)Nc1nccs1)CS2 (stereo not given),-29.4
2,CCOCC1CN(C(=O)c2cscn2)Cc2nnn(CC3CC3)c21 (stereo not given),-6.48
3,COc1ccc(-c2csc(N)c2C#N)cc1OC,-24.5
4,Cc1cnn(CCNCc2csc(-c3ccc4c(c3)OCO4)n2)c1,23.7
5,CN1CCc2cc(C(CNS(=O)(=O)c3cccs3)N3CCCC3)ccc21 (stereo not given),-6.23
6,c1cnn(CC2CN(Cc3noc(C4CC4)n3)CCO2)c1 (stereo not given),5.97
7,Cc1cc(NC(=O)NCC(C)N2CCc3ccccc32)no1 (stereo not given),-1.83
8,CN(Cc1ccccc1)CC1(O)CCCN(CC(C)(C)C)C1=O (stereo not given),17.9
9,CCNC(c1cccnc1)c1cc(C)cc(C)c1 (stereo not given),-3.23
10,O=C(Cc1ccc(F)cc1)N1CCn2cc(Cn3cccn3)nc2C1,5.65
11,Cn1cc(CN2CCC3(C2)CN(Cc2ccsc2)C3)cn1,-10.4
12,COc1cccc(CN2CCCC(Nc3cccc(F)c3)C2)c1O (stereo not given),11.2
13,CCn1c(C)cc(C(=O)N2CCCC(n3nc(C)nc3C)C2)c1C (stereo not given),16
14,CC(C)CCN1CCN(Cc2nc(C3CC3)no2)CC1,-32
15,Cc1cc(CN2Cc3ccccc3CC2c2nnc(C)o2)on1 (stereo not given),8.24
16,CN(C)C(=O)N1CCC2(CCCN(Cc3cnn(C)c3)C2)C1 (stereo not given),0.121
17,Cc1nn(C)c(N2CCOCC2)c1CNC1CCN(C(C)(C)C)CC1,1.07
18,CCCN1CCCn2nc(CNS(=O)(=O)c3ccc(C)cc3)cc2C1,6.63
19,Cc1ccc(CNC(=O)CCSCc2csc(C)n2)cn1,-2.37
20,O=C(NCCNC(=O)c1scnc1Cl)c1ccccc1,-34.6
